Measured values reported in ChEMBL document CHEMBL4513146, “CO-ADD screening of Karazin Kharkiv National University (Ukraine) compounds”.
Measured potencies and affinities stand elsewhere.

Columns and labels:
[1] = system: Klebsiella pneumoniae; conditions: Concentration 32 ug.mL-1;; ASSAY_TEST Inhibition of Bacterial Growth; detection method Absorption (OD600); MEDIA CAMHB; plate type 384well; NBS; CORNING #3640; time 18 hr
[2] = system: Candida albicans; conditions: Concentration 32 ug.mL-1; ASSAY_TEST Inhibition of Fungal Growth; detection method Absorption (OD530)
[3] = system: Cryptococcus neoformans; conditions: Concentration 32 ug.mL-1; ASSAY_TEST Inhibition of Fungal Growth; detection method Resazurin; Absorption (OD600-OD570); plate type 384well; NBS; CORNING #3640

| Structure (SMILES) | Inhibition [1] [%] | Inhibition [2] [%] | Inhibition [3] [%] |
| --- | --- | --- | --- |
| CCC(C)NC(=O)Cn1nc2n(CC(C)C)c(=O)c3ccc(C(=O)NC4CCCCC4)cc3n2c1=O (stereo unspecified) | 0.48 | -1.97 | -14.64 |
| CCc1ccc(N(Cc2cccc(C)c2)S(=O)(=O)c2cccn3c(C)nnc23)cc1 | 2.32 | 4.84 | -3.55 |
| Cc1ccccc1Oc1nccn2c(=O)n(CC(=O)Nc3ccc(C#N)cc3)nc12 | 13.8 | -1.85 | -9.67 |
| Cc1nnc2ccc(S(=O)(=O)N(Cc3ccccc3)c3ccc(F)cc3)cn12 | 4.54 | 1.53 | -1.68 |
| Cc1ccc(F)cc1NC(=O)CSc1nnc2ccc(C(=O)Nc3cccc(F)c3)cn12 | 2.35 | -0.79 | -3.99 |
| CCCCOc1ccc(-c2cc3c4nnc(SCC(=O)N(C)c5ccc(F)cc5)n4ccn3n2)cc1 | 3.98 | 15.18 | -9.29 |
| COc1ccc(NC(=O)Cn2nc3c(N4CCCC4)nccn3c2=O)cc1Cl | 15.87 | 1.28 | -15.33 |
| COc1ccc(-c2cc3c4nnc(SCC(=O)Nc5cccc(C#N)c5)n4ccn3n2)cc1 | 2.25 | 13.14 | -16.67 |
| Cc1ccc(NC(=O)CSc2nnc3c(=O)n(-c4ccc(C)c(C)c4)ccn23)c(Cl)c1 | 12.06 | 0.25 | -10.04 |
| CCOC(=O)c1ccccc1NC(=O)CSc1nc2ccccc2n2c(C(C)C)nnc12 | 12.78 | 1.73 | -19.92 |
| O=C(Cn1nc2ccc(SC3CCCCC3)nn2c1=O)Nc1ccc(F)c(F)c1 | 13.05 | 13.65 | -16.79 |
| COc1cccc(Cn2nc3n(CCC(=O)NC4CCCCC4)c(=O)c4ccccc4n3c2=O)c1 | 9.79 | 5.45 | -13.5 |
| Cc1cccc(C)c1NC(=O)Cn1nc2ccc(SCc3ccc(Cl)cc3)nn2c1=O | -2.95 | 27.65 | -10.13 |
| COc1ccc(-c2cc3c4nnc(CCC(=O)N5CCN(c6ccccc6F)CC5)n4ccn3n2)cc1 | 15.22 | 2.19 | -8.32 |
| COc1ccccc1-n1ccn2c(SCC(=O)Nc3ccc(C)c(F)c3)nnc2c1=O | 8.02 | 2.55 | -5.32 |
| CSc1cccc(NC(=O)Cn2nc3ccc(C(=O)NCc4ccccc4)cn3c2=O)c1 | 7.41 | 7.13 | -20.24 |
| COc1cc(NC(=O)Cn2nc3ccc(SC4CCCCC4)nn3c2=O)cc(OC)c1 | 6.28 | 4.08 | -40.43 |
| COc1cc(NC(=O)CSc2nnc3c(=O)n(-c4cccc(F)c4)ccn23)cc(OC)c1 | 4.95 | 13.47 | -8.34 |
| CCOc1ccc(NC(=O)Cn2nc3ccc(Sc4cccc(F)c4)nn3c2=O)cc1 | 0.85 | 6.64 | -8.03 |
| Cc1ccc(-c2cc3c4nn(CC(=O)Nc5ccccc5Br)c(=O)n4ccn3n2)cc1C | 18.24 | -0.22 | -11.06 |
| O=C(CSc1nnc2c(=O)n(-c3ccccc3)ccn12)N1CCN(c2ccc(F)cc2)CC1 | 13.33 | -0.45 | -26.48 |
| CCCCc1ccc(NC(=O)Cn2nc3c(N4CC(C)CC(C)C4)nccn3c2=O)cc1 (stereo unspecified) | 3.89 | 4.16 | -10.16 |
| COc1ccccc1-n1ccn2c(SCC(=O)Nc3ccc(F)cc3F)nnc2c1=O | 8.27 | 0.36 | -9.49 |
| COc1ccccc1Cn1c(=O)c2sccc2n2c(=O)n(Cc3cccc(C)c3)nc12 | 9.07 | 1.33 | -25.61 |
| CCOC(=O)c1ccccc1NC(=O)Cn1c(=O)c2nnc(C(C)C)n2c2ccccc21 | 12 | 1.04 | -21.33 |
| CC(C)c1nnc2c(SCC(=O)Nc3ccc(Br)cc3F)nc3ccccc3n12 | 8.89 | 0.43 | -17.6 |
| COC(=O)c1ccc(Cn2nc3ccc(S(=O)(=O)N4CCCCCC4)cn3c2=O)o1 | 1.98 | -1.08 | -5.87 |
